In PubChem BioAssay (NCI) one finds growth data, which are given here for nine compounds.

The panel holds about 83,000 compounds, 20% with a hit somewhere; the sample as a whole holds those more often.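 Each cell line was grown in a 96-well plate and treated with one concentration of compound for 48 hours. Values below 10 were considered active.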 A number with no mark means an inactive call. The source made the active and inactive calls.

What all share (assay): NCI-60 one-dose screen, 48 h (100 = growth as untreated, 0 = no growth, -100 = all killed)
For experiment [1], the system named is EKVX NSCLC. To be noted: 10 µM unless noted.
The test system of experiment [2] is SN12C renal. To be noted: 10 µM unless noted.
Experiment [3] deals with UO-31 renal. The following applies: 10 µM unless noted.
For experiment [4], the system named is TK-10 renal. The following applies: 10 µM unless noted.
In experiment [5] the test system is CAKI-1 renal. The following applies: 10 µM unless noted.
Experiment [6] relates to A498 renal. The following applies: 10 µM unless noted.
For experiment [7], the system named is CCRF-CEM leukemia. The following applies: 10 µM unless noted.
Experiment [8] concerns MOLT-4 leukemia. The following applies: 10 µM unless noted.
The test system of experiment [9] is SR leukemia. The following applies: 10 µM unless noted.
In experiment [10] the test system is RPMI-8226 leukemia. To be noted: 10 µM.
Experiment [11] has as its system OVCAR-8 ovarian. To be noted: 10 µM unless noted.
Experiment [12] deals with OVCAR-5 ovarian. To be noted: 10 µM unless noted.
The test system of experiment [13] is OVCAR-4 ovarian. The following applies: 10 µM unless noted.
Experiment [14] relates to SK-OV-3 ovarian. The following applies: 10 µM.
Experiment [15] has as its system IGROV1 ovarian. To be noted: 10 µM unless noted.
The subject of experiment [16] is OVCAR-3 ovarian. To be noted: 10 µM unless noted.
For experiment [17], the system named is HS 578T breast. To be noted: 10 µM unless noted.
Experiment [18] relates to NCI/ADR-RES ovarian. The following applies: 10 µM unless noted.
The test system of experiment [19] is ACHN renal. To be noted: 10 µM unless noted.

On to `COc1cc(/C=C/C(=O)CC(=O)/C=C/c2cc(Br)c(OC)c(OC)c2)cc(Br)c1OC`, for which the growth in [1] was 105%; in experiment [2] it was 96.6%; in experiment [3], 87.9%; in experiment [4], 109%; in experiment [5] it was 105%; in experiment [6], 98.4%. Besides, the growth in experiment [7] was 114%; in experiment [8] it was 71.5%; in experiment [9] it was 49.6%; in experiment [10], 116%; in [11], 102%; in experiment [12], 99.1%. For the same compound, the growth in experiment [13] was 103%; in experiment [14], 96.6%; in experiment [15] it was 109%; in experiment [16] it was 102%; in [17], 113%; in experiment [18], 99.3%.

As to `CCN1CCN(c2ccc(Nc3ncc4ccc5ncn(C(C)C)c5c4n3)nc2)CC1`, the growth in [1] is -6.84% (active); in experiment [2] it was 4.25% (active); in experiment [3] it was -5.17% (active); in [19], 2.84% (active); in [5], -10.7% (active); in experiment [6] it was -61.5% (active). Also, the growth is 4.85% (active) in experiment [7]; 2.48% (active) in experiment [8]; 3.9% (active) in [9]; 13.6% in experiment [11]; 4.92% (active) in experiment [12]; 5.12% (active) in experiment [13]. For the same compound, the growth in experiment [15] was -4.82% (active); in [16] it was -28.2% (active); in experiment [17], -20.8% (active).

With `CON=C1C[C@]2(C[C@@H]3C[C@@H](C/C=C(\C)C[C@@H](C)/C=C/C=C4\CO[C@@H]5[C@H](O)C(C)=C[C@@H](C(=O)O3)[C@]45O)O2)O[C@H](/C(C)=C/C(C)C)[C@H]1C`, the growth in experiment [1] was 20%; in experiment [2], 55%; in [3], 24%; in experiment [4], 81.9%; in experiment [5], 44.8%; in [6], 38.3%. Besides, the growth is 38.2% in experiment [7]; -20.4% (active) in experiment [8]; -39.5% (active) in experiment [9]; 43.7% in experiment [10]; 66.4% in [11]; 70.1% in experiment [12]. The growth in [13] was 57.2%; in experiment [14] it was 95.2%; in [15] it was 28.1%; in experiment [16], 1.95% (active); in experiment [17], 60.2%; in experiment [18], 64.8%.

Turning to `CC(C)(C)CC(C)(C)N(CSc1ccc(Cl)cc1)CSc1ccc(Cl)cc1`, the growth in experiment [2] is 16.6%; in experiment [3], 25.5%; in experiment [4], 76.5%; in experiment [19], 63.8%; in [5], 24.9%; in experiment [6], -7.24% (active). Besides, the growth is -19.8% (active) in experiment [7]; -34.5% (active) in experiment [8]; -32.7% (active) in experiment [9]; -25% (active) in experiment [10]; 44.6% in experiment [11]; 63.4% in [12]. Further, the growth in [13] was 50.1%; in [14], 71%; in experiment [15], 2.44% (active); in experiment [16] it was 41.4%; in experiment [17], 66.6%; in [18], 45.6%.

Take `O=c1onc(-c2ccccc2)c2ccccc12`: the growth in experiment [1] is 121%; in experiment [2] it was 101%; in [3] it was 97.8%; in [4] it was 114%; in [19], 112%; in [5], 98.5%. Further, the growth in experiment [6] is 83.1%; in experiment [8], 98.9%; in experiment [9], 101%; in experiment [10], 98.4%; in experiment [11], 103%; in [12], 116%. Further, the growth was 106% in [13]; 112% in experiment [14]; 113% in experiment [15]; 113% in experiment [16]; 103% in experiment [18].

As for `Cc1ccc2nc(NC(=O)CSC(=S)N3CCN(C)CC3)sc2c1`, the growth in [1] was 98.1%; in experiment [2], 100%; in experiment [3], 78.5%; in experiment [4] it was 122%; in experiment [6], 108%; in [8], 123%. In addition, the growth in experiment [9] is 138%; in experiment [10], 106%; in [11], 75.6%; in experiment [12] it was 105%; in experiment [13] it was 100%; in experiment [14], 108%. In addition, the growth was 86.7% in experiment [15], 120% in [16], 114% in experiment [17] and 89% in experiment [18].

Take `COc1cc(/C=N/NC(=O)c2cnn3c2NC(c2ccccc2)C3)ccc1OC1CCCC1` (stereo unspecified): the growth in experiment [1] was 44.9%; in experiment [2], 46.1%; in experiment [3], 33.1%; in [4], 60.2%; in [5], 32.2%; in [7], 24.3%. For the same compound, the growth in [8] is 41.6%; in experiment [9], 35.2%; in experiment [10], 17.9%; in experiment [11] it was 49.1%; in experiment [12] it was 59.7%; in experiment [13], 44.6%. Besides, the growth was 42.6% in experiment [15], -32.9% (active) in experiment [16], -18% (active) in experiment [17] and 14% in experiment [18].

Consider `CCCCCCCC/C=C\CCCCCCCCOc1cccc(CC(=O)NCC[N+](C)(C)C)c1`, for which the growth in experiment [1] was 92.6%; in experiment [2] it was 69.7%; in experiment [3] it was 92.6%; in [4], 68.6%; in experiment [19] it was 93.4%; in [5], 71.2%. For the same compound, the growth in [7] is 78%; in [8] it was 92.9%; in experiment [9], 59%; in experiment [10], 61.9%; in experiment [11], 85.9%; in experiment [12], 51.8%. The growth in [13] was 88.6%; in experiment [15] it was 3.34% (active); in experiment [16] it was 99.4%; in [17], 78.4%; in experiment [18] it was 103%.

As to `O=C1C(OCCOc2ccccc2)=C(OCCOc2ccccc2)C(=O)c2ccccc21`, the growth in [1] was 103%; in [2] it was 51.8%; in [3], 46.9%; in experiment [4] it was 116%; in experiment [19] it was 73.5%; in [6] it was 94.7%. The growth in experiment [8] is 82.9%; in [9], 60.1%; in [10], 78.8%; in experiment [11], 86.8%; in experiment [13], 44.8%; in experiment [14], 57.9%. For the same compound, the growth in experiment [15] is 62.7%; in experiment [16], 78.2%; in [17], 60.3%; in experiment [18], 68.8%.
